Laboratory results reported in PubChem BioAssay AID1159580 (chemical genetic matrix, 2015).
Screen size: about 5,500 compounds; about 2,000 (36%) were called active. About 18% were inconclusive and are not listed. Rule as the data show it: active = normalized growth mostly below about 0.91 (no sharp cut-off); inconclusive = no clear call, values can overlap the other calls; inactive = mostly above about 0.92. The list shows a part of the results.

Assay: chemical genetic growth profiling, strain panel (AID 1159580);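 also: tested at 20 µM; growth read once vehicle control cultures reached saturation at 30 °C; 1 = growth at the plate median or of vehicle wells; lower values mean less growth of the strain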
Conditions: growth OD

Measured: normalized growth

CC(C)[C@@H]1CC[C@@H](C)C[C@H]1O
inactive: S. cerevisiae deletion strains, locus YJR066W, strain TOR1, active compounds read low 0.942 | S. cerevisiae deletion strains, locus YJR075W, strain HOC1, active compounds read low 1.01 | S. cerevisiae deletion strains, locus YKL009W, strain mrt4, active compounds read low 1 | S. cerevisiae deletion strains, locus YKL068W, active compounds read low 1.01 | S. cerevisiae deletion strains, locus YKL085W, strain MDH1 (second series), active compounds read low 1.01 | S. cerevisiae deletion strains, locus YKL085W, strain MDH1, active compounds read low 1.01 | S. cerevisiae deletion strains, locus YKL160W, strain elf1, active compounds read low 0.986 | S. cerevisiae deletion strains, locus YKL190W, strain CNB1, active compounds read low 1.01 | S. cerevisiae deletion strains, locus YKR001C, strain vps1, active compounds read low 1 | S. cerevisiae deletion strains, locus YKR026C, strain gcn3, active compounds read low 0.987 | S. cerevisiae deletion strains, locus YKR091W, strain srl3, active compounds read low 0.974 | S. cerevisiae deletion strains, locus YLL001W, strain dnm1, active compounds read low 0.997 | S. cerevisiae deletion strains, locus YLL026W, active compounds read low 1 | S. cerevisiae deletion strains, locus YLL041C, strain sdh2, active compounds read low 0.978 | S. cerevisiae deletion strains, locus YLR027C, strain aat2, active compounds read low 0.997 | S. cerevisiae deletion strains, locus YLR039C, strain RIC1, active compounds read low 1 | S. cerevisiae deletion strains, locus YLR058C, strain SHM2, active compounds read low 1 | S. cerevisiae deletion strains, locus YLR102C, strain apc9, active compounds read low 1.02 | S. cerevisiae deletion strains, locus YLR113W, strain HOG1, active compounds read low 0.973 | S. cerevisiae deletion strains, locus YLR221C, strain rsa3, active compounds read low 0.999 | S. cerevisiae deletion strains, locus YLR258W, strain gsy2, active compounds read low 0.99 | S. cerevisiae deletion strains, locus YLR262C, strain YPT6 (second series), active compounds read low 0.935 | S. cerevisiae deletion strains, locus YLR262C, strain YPT6, active compounds read low 1.01 | S. cerevisiae deletion strains, locus YLR268W, strain sec22, active compounds read low 1.01 | S. cerevisiae deletion strains, locus YLR320W, strain mms22, active compounds read low 0.991 | S. cerevisiae deletion strains, locus YLR330W, strain CHS5, active compounds read low 1.01 | S. cerevisiae deletion strains, locus YLR342W, strain FKS1 (second series), active compounds read low 1.02 | S. cerevisiae deletion strains, locus YLR342W, strain FKS1, active compounds read low 0.986 | S. cerevisiae deletion strains, locus YLR357W, strain rsc2, active compounds read low 0.953 | S. cerevisiae deletion strains, locus YLR370C, strain arc18, active compounds read low 0.985 | S. cerevisiae deletion strains, locus YLR371W, strain rom2, active compounds read low 1.01 | S. cerevisiae deletion strains, locus YLR384C, strain iki3, active compounds read low 0.999 | S. cerevisiae deletion strains, locus YLR418C, strain cdc73, active compounds read low 1.05 | S. cerevisiae deletion strains, locus YML016C, strain PPZ1, active compounds read low 1.01 | S. cerevisiae deletion strains, locus YML032C, strain rad52, active compounds read low 1 | S. cerevisiae deletion strains, locus YML120C, strain ndi1, active compounds read low 0.989 | S. cerevisiae deletion strains, locus YML124C, strain tub3, active compounds read low 1.02 | S. cerevisiae deletion strains, locus YMR058W, strain fet3, active compounds read low 0.97 | S. cerevisiae deletion strains, locus YMR078C, strain ctf18, active compounds read low 1.02 | S. cerevisiae deletion strains, locus YMR125W, strain sto1, active compounds read low 0.969 | S. cerevisiae deletion strains, locus YMR129W, active compounds read low 0.984 | S. cerevisiae deletion strains, locus YMR205C, strain PFK2, active compounds read low 1.01 | S. cerevisiae deletion strains, locus YMR223W, strain ubp8, active compounds read low 1.03 | S. cerevisiae deletion strains, locus YMR231W, strain pep5, active compounds read low 1 | S. cerevisiae deletion strains, locus YMR307W, strain GAS1, active compounds read low 0.985 | S. cerevisiae deletion strains, locus YNL067W, strain RPL9B, active compounds read low 0.976 | S. cerevisiae deletion strains, locus YNL071W, strain lat1, active compounds read low 0.979 | S. cerevisiae deletion strains, locus YNL128W, strain TEP1, active compounds read low 1.02 | S. cerevisiae deletion strains, locus YNL153C, strain GIM3, active compounds read low 0.95 | S. cerevisiae deletion strains, locus YNL183C, strain NPR1, active compounds read low 0.943 | S. cerevisiae deletion strains, locus YNL209W, strain ssb2, active compounds read low 0.985 | S. cerevisiae deletion strains, locus YNL233W, strain BNI4, active compounds read low 0.988 | S. cerevisiae deletion strains, locus YNL248C, strain rpa49, active compounds read low 0.987 | S. cerevisiae deletion strains, locus YNL250W, strain rad50, active compounds read low 1.02 | S. cerevisiae deletion strains, locus YNL271C, strain bni1, active compounds read low 1.02 | S. cerevisiae deletion strains, locus YNL298W, strain CLA4, active compounds read low 1.02 | S. cerevisiae deletion strains, locus YNL307C, strain MCK1, active compounds read low 1.02 | S. cerevisiae deletion strains, locus YNL322C, strain KRE1 (second series), active compounds read low 0.993 | S. cerevisiae deletion strains, locus YNR049C, strain mso1, active compounds read low 0.99 | S. cerevisiae deletion strains, locus YNR052C, strain pop2, active compounds read low 1.02 | S. cerevisiae deletion strains, locus YOL006C, strain TOP1, active compounds read low 0.977 | S. cerevisiae deletion strains, locus YOL012C, strain htz1 1.02 | S. cerevisiae deletion strains, locus YOL147C, strain pex11, active compounds read low 1.02 | S. cerevisiae deletion strains, locus YOR001W, strain rrp6, active compounds read low 0.993 | S. cerevisiae deletion strains, locus YOR061W, strain CKA2, active compounds read low 1.01 | S. cerevisiae deletion strains, locus YOR069W, strain VPS5, active compounds read low 1.02 | S. cerevisiae deletion strains, locus YOR070C, strain gyp1, active compounds read low 1 | S. cerevisiae deletion strains, locus YOR080W, strain dia2, active compounds read low 0.99 | S. cerevisiae deletion strains, locus YOR083W, strain WHI5, active compounds read low 0.996 | S. cerevisiae deletion strains, locus YOR106W, strain vam3, active compounds read low 0.979 | S. cerevisiae deletion strains, locus YOR136W, strain idh2, active compounds read low 1.01 | S. cerevisiae deletion strains, locus YOR144C, strain elg1, active compounds read low 1.02 | S. cerevisiae deletion strains, locus YOR184W, strain ser1, active compounds read low 1 | S. cerevisiae deletion strains, locus YOR231W, strain MKK1, active compounds read low 0.997 | S. cerevisiae deletion strains, locus YOR265W, strain rbl2, active compounds read low 0.988 | S. cerevisiae deletion strains, locus YOR270C, strain vph1, active compounds read low 0.931 | S. cerevisiae deletion strains, locus YOR290C, strain snf2, active compounds read low 0.967 | S. cerevisiae deletion strains, locus YOR316C, strain cot1, active compounds read low 1.03 | S. cerevisiae deletion strains, locus YPL051W, strain arl3, active compounds read low 1.02 | S. cerevisiae deletion strains, locus YPL078C, strain atp4, active compounds read low 0.976 | S. cerevisiae deletion strains, locus YPL106C, strain sse1, active compounds read low 1 | S. cerevisiae deletion strains, locus YPL240C, strain hsp82, active compounds read low 1 | S. cerevisiae deletion strains, locus YPL241C, strain CIN2, active compounds read low 1.01 | S. cerevisiae deletion strains, locus YPL256C, strain CLN2, active compounds read low 0.985 | S. cerevisiae deletion strains, locus YPR119W, strain clb2, active compounds read low 1.01 | S. cerevisiae deletion strains, locus YPR141C, strain kar3, active compounds read low 1.02 | S. cerevisiae deletion strains, locus YPR163C, strain tif3, active compounds read low 1.02 | S. cerevisiae deletion strains, locus YPR167C, strain met16, active compounds read low 1.02 | S. cerevisiae deletion strains, strain wtn01, active compounds read low 1.03 | S. cerevisiae strains, strain wild type, active compounds read low 1.01
